According to PubChem BioAssay:

target: Follistatin-related protein 3 (Homo sapiens) (UniProt O95633); test: compounds binding follistatin-related protein 3 – biochemical, small-molecule microarray, 635 nm fluorescence, primary screen (AID 1105); details: FSTL3 binding, higher = more signal;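 further: score merges emission near 667 nm and signal to noise per printed spot across three slides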
Sequence (O95633 whole entry, looked up): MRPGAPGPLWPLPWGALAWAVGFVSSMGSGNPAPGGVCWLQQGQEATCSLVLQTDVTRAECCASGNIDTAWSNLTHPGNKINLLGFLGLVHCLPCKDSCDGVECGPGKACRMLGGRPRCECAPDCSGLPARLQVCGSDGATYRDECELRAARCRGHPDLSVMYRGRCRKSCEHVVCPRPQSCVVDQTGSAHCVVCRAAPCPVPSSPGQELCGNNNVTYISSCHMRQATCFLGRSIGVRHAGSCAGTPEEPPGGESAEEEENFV

**Q.** CC[C@H]1C2=C3C(CC[C@H]4C(OC)OC[C@](C)([C@@H]34)N(C(=O)OC(C)(C)C)C2)C(CO)C1CO (stereo not given in full) was tested. Which composite z-score did it give?
**A.** 1.07

**Q.** With CC(C)(C)OC(=O)CC[C@@]1(C(=O)NCc2ccccc2)N=C(c2ccc(OCCCO)cc2)O[C@@H]1c1ccccc1 as the compound, how does the composite z-score read?
**A.** 0.545

**Q.** For CC(C)[Si](OCC[C@H]1O[C@]2(C(=O)N(Cc3ccccc3)c3ccccc32)[C@@H](C)[C@@H]1[Si](C)(C)O)(C(C)C)C(C)C, which composite z-score is on record?
**A.** -0.0398

**Q.** Which composite z-score does the source give for C[C@H]1COC(=O)[C@H](Cc2ccccc2)NC(=O)[C@@H](C)COC(=O)[C@H](Cc2ccccc2)NC1=O here?
**A.** 0.897

**Q.** Which composite z-score does the source give for COc1ccc([Si](C)(C)[C@H]2[C@H](CC(=O)N3Cc4ccccc4C[C@H]3CO)O[C@@]3(C(=O)N(Cc4cccc(N5CCOC5=O)c4)c4ccccc43)[C@@H]2C)cc1 here?
**A.** 1.24

**Q.** Which composite z-score does the source give for CO[C@H]1COC(=O)[C@@H](OCc2ccccc2)C=C[C@H](C)[C@@H](OC)COC(=O)[C@H](OCc2ccccc2)C=C[C@@H]1C here?
**A.** 0.172

**Q.** With C=C(COC)C(=O)CC[C@H](OC(=O)c1ccccc1-c1ccccc1C(=O)O)c1cccc(OCCO)c1 as the compound, how does the composite z-score read?
**A.** 1.33

**Q.** Cc1ccc(S[C@]2(C(=O)O)CC(=O)N(Cc3ccccc3)[C@@H]2c2ccc(CO)cc2)cc1 was tested. Which composite z-score did it give?
**A.** -0.0951

**Q.** Which composite z-score does the source give for O=C(O)[C@@H]1Cc2c([nH]c3ccccc23)[C@@H](c2ccccc2)N1 here?
**A.** 0.518

target: Dickkopf-related protein 1 (Homo sapiens) (UniProt O94907); test: small molecules binding DKK1 protein – biochemical, small-molecule microarray, 635 nm fluorescence scan, primary screen (AID 1106); details: higher = more signal;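 further: score merges emission near 667 nm with signal to noise over three replicate slides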
Sequence (O94907 whole entry, looked up): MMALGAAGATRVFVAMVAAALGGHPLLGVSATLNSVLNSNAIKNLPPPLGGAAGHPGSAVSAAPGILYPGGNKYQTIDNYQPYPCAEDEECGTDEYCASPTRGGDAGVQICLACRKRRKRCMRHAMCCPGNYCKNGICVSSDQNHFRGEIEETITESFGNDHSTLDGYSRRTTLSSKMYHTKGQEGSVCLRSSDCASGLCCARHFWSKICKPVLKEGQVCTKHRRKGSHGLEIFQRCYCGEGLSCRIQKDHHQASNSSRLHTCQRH

**Q.** For C=CCN1C(=O)[C@@]2(Cc3ccccc3)N=C(c3ccc(OCCCO)cc3)O[C@H]2c2ccccc21, which composite z-score is on record?
**A.** 0.613

**Q.** With CC(=O)Nc1ccc([C@H]2[C@H](C)CC[C@H]3C(=O)N4[C@@H](CC[C@@H](C)[C@@H]4c4ccc(NC(C)=O)cc4)C(=O)N32)cc1 as the compound, how does the composite z-score read?
**A.** 0.759

**Q.** How did the composite z-score turn out when COc1cc2c(cc1OC)CN(C(=O)[C@@H]1[C@H]3C(=O)O[C@H](c4ccccc4)[C@H](c4ccccc4)N3[C@H](c3ccccc3OCCO)[C@@]13C(=O)Nc1ccccc13)CC2 was run?
**A.** -0.134

**Q.** Which composite z-score does the source give for CCOC(=O)C[C@H]1[C@H](OC(=O)Cc2ccc3c(c2)OCO3)[C@@H](NC(=O)c2ccc3ccccc3c2)c2cc(OCCCO)ccc2N1C(=O)Cc1ccc(OC)cc1 here?
**A.** 0.435

**Q.** How did the composite z-score turn out when CO[C@@H]1COC(=O)[C@H](C)NC(=O)CC=C[C@@H](C)[C@H](OC)COC(=O)[C@H](C)NC(=O)CC=C[C@H]1C was run?
**A.** 0.503

**Q.** With CO[C@H]1COC(=O)CC=C[C@H](C)COC(=O)[C@@H](OCc2ccccc2)C=C[C@@H]1C as the compound, how does the composite z-score read?
**A.** 2.07

**Q.** For CCCC[C@@H]1C[C@H]1[C@@H](NC(=O)c1ccccc1)c1ccccc1C(F)(F)F, which composite z-score is on record?
**A.** -0.521

**Q.** Which composite z-score does the source give for CO[C@@H]1COC(=O)[C@H](C)NC(=O)CC=C[C@@H](C)[C@H](NS(=O)(=O)c2ccc(C)cc2)COC(=O)CC=C[C@@H]1C here?
**A.** 0.0647

**Q.** How did the composite z-score turn out when CC(=O)NCCCC[C@@H]1NC(=O)[C@H]2C[C@@H](C(=O)NCCCCCCN(C)C)[C@@H](c3cccc(OCCO)c3)N2C1=O was run?
**A.** 1.77

**Q.** With NC(=O)NCC#Cc1ccc2c(c1)[C@]1(C(=O)N2)[C@H](c2ccccc2OCCO)N2[C@H](c3ccccc3)[C@H](c3ccccc3)OC(=O)[C@H]2[C@@H]1C(=O)N1CCN(c2ncccn2)CC1 as the compound, how does the composite z-score read?
**A.** 0.133

**Q.** Which composite z-score does the source give for C[C@]1(C(=O)NCc2ccccc2)c2ccccc2C(=O)N(Cc2cc(C(F)(F)F)cc(C(F)(F)F)c2)[C@H]1c1ccc(CO)cc1 here?
**A.** 0.419

**Q.** Which composite z-score does the source give for C=C(COC)/C(=C/C[C@@H](OC(C)=O)c1cccc(OCCO)c1)c1cc(C(=O)OC)ccc1OC here?
**A.** -0.0663

**Q.** For COC(=O)[C@H]1[C@@H]2COc3ccccc3[C@H]2N[C@H]1C(=O)OC, which composite z-score is on record?
**A.** 0.0008

**Q.** How did the composite z-score turn out when CCc1cccc(NC(=O)O[C@H]2[C@H](OC(=O)Nc3ccccc3)[C@@H](OC(=O)Nc3ccccc3)[C@@H](OC)O[C@@H]2CO)c1 was run?
**A.** 0.319

**Q.** For C=CCN1C(=O)[C@]2(O[C@H](CCn3cc(CCO)nn3)[C@@H]([Si](C)(C)c3ccc(OC)cc3)[C@@H]2C)c2cc(NC(=O)c3ccc(OC)cc3)ccc21, which composite z-score is on record?
**A.** 0.863

**Q.** How did the composite z-score turn out when C=C(COC)/C(=C/C[C@H](OC(C)=O)c1ccc(OCCO)cc1)c1cnc2ccccc2c1 was run?
**A.** 0.766

**Q.** For [N-]=[N+]=NCc1ccccc1C[C@]1(C(=O)N2CCCCC2)N=C(c2ccc(OCCCO)cc2)O[C@H]1c1ccccc1CN=[N+]=[N-], which composite z-score is on record?
**A.** -0.531

**Q.** How did the composite z-score turn out when CO[C@H]1O[C@H](CO)[C@@H](OC(=O)Nc2ccccc2)[C@H](OC(=O)Nc2ccc3c(c2)OCO3)[C@@H]1OC(=O)Nc1ccc2c(c1)OCO2 was run?
**A.** 0.355

**Q.** With CCOC(=O)C1=C[C@@H](c2ccccc2)N(S(=O)(=O)c2ccc(C)cc2)[C@H]1c1ccc(F)cc1 as the compound, how does the composite z-score read?
**A.** 0.675

**Q.** For CCCC=C(CCC)[C@@H](NC(=O)c1ccc(C(F)(F)F)cc1)c1ccccc1, which composite z-score is on record?
**A.** -0.446

**Q.** With COC(=O)C[C@H]1O[C@]2(C(=O)N(Cc3ccccc3)c3ccc(I)cc32)[C@@H](C)[C@@H]1[Si](C)(C)c1ccc(OC)cc1 as the compound, how does the composite z-score read?
**A.** -0.524

**Q.** For CCC(=O)[C@]12O[C@@]3([C@@H]4C(=O)OCC[C@@H]41)N(CC)C(C)=C(C(=O)OC)[C@@H](c1ccccc1)N3C2=O, which composite z-score is on record?
**A.** 0.817

**Q.** COCCOC(=O)N1C(=O)[C@@]2(c3cc(C#CC4=CCCCC4)ccc31)[C@H](c1ccc(O)cc1)N1[C@H](c3ccccc3)[C@H](c3ccccc3)OC(=O)[C@H]1[C@@H]2C(=O)N1CCCCCCC1 was tested. Which composite z-score did it give?
**A.** 0.948

**Q.** For O=C(CS)NCCCCCNC(=O)[C@H]1C[C@H]2C(=O)N3CCC[C@H]3C(=O)N2[C@H]1c1ccc(O)cc1, which composite z-score is on record?
**A.** 0.844

**Q.** CSCC[C@@H]1NC(=O)CC=C[C@@H](C)COC(=O)[C@H](CCSC)NC(=O)CC=C[C@@H](C)COC1=O was tested. Which composite z-score did it give?
**A.** 1.12

**Q.** COCCOC(=O)N1C(=O)[C@@]2(c3cc(C#CCNC(N)=O)ccc31)[C@H](C(=O)N1CCCCCCC1)[C@H]1C(=O)O[C@H](c3ccccc3)[C@H](c3ccccc3)N1[C@@H]2c1ccccc1OCCO was tested. Which composite z-score did it give?
**A.** 0.485

**Q.** With O=C1O[C@H](c2ccccc2)[C@H](c2ccccc2)N2[C@H]1[C@@H](C(=O)Nc1nc3ccccc3s1)[C@]1(C(=O)Nc3ccc(C#CC4(O)CCCCCC4)cc31)[C@H]2c1ccc(O)cc1 as the compound, how does the composite z-score read?
**A.** 0.413

**Q.** Which composite z-score does the source give for CC[C@H]1C2=C3C(CC[C@H]4C(OC)OC[C@](C)([C@@H]34)N(C(=O)OC(C)(C)C)C2)C(CO)C1CO (stereo not given in full) here?
**A.** -0.212

**Q.** CC(C)(C)OC(=O)CC[C@@]1(C(=O)NCc2ccccc2)N=C(c2ccc(OCCCO)cc2)O[C@@H]1c1ccccc1 was tested. Which composite z-score did it give?
**A.** 0.144

**Q.** With CC(C)[Si](OCC[C@H]1O[C@]2(C(=O)N(Cc3ccccc3)c3ccccc32)[C@@H](C)[C@@H]1[Si](C)(C)O)(C(C)C)C(C)C as the compound, how does the composite z-score read?
**A.** 0.0477

**Q.** Which composite z-score does the source give for C[C@H]1COC(=O)[C@H](Cc2ccccc2)NC(=O)[C@@H](C)COC(=O)[C@H](Cc2ccccc2)NC1=O here?
**A.** 1.11

**Q.** Which composite z-score does the source give for COc1ccc([Si](C)(C)[C@H]2[C@H](CC(=O)N3Cc4ccccc4C[C@H]3CO)O[C@@]3(C(=O)N(Cc4cccc(N5CCOC5=O)c4)c4ccccc43)[C@@H]2C)cc1 here?
**A.** 1

**Q.** How did the composite z-score turn out when CO[C@H]1COC(=O)[C@@H](OCc2ccccc2)C=C[C@H](C)[C@@H](OC)COC(=O)[C@H](OCc2ccccc2)C=C[C@@H]1C was run?
**A.** 0.123

**Q.** C=C(COC)C(=O)CC[C@H](OC(=O)c1ccccc1-c1ccccc1C(=O)O)c1cccc(OCCO)c1 was tested. Which composite z-score did it give?
**A.** 1.94

**Q.** Which composite z-score does the source give for Cc1ccc(S[C@]2(C(=O)O)CC(=O)N(Cc3ccccc3)[C@@H]2c2ccc(CO)cc2)cc1 here?
**A.** -0.304

**Q.** How did the composite z-score turn out when O=C(O)[C@@H]1Cc2c([nH]c3ccccc23)[C@@H](c2ccccc2)N1 was run?
**A.** 0.509
